Measured values published in PubChem BioAssay (EPA / NIEHS).
“And” between values parts separate entries of the source, which are not always exact repeats. Identical values can stand only once. Some structures have more than one record in an assay (separate samples or runs), and their calls can disagree. The source made the active and inactive calls. How the source made its calls: active means hit-call score of the fitted dose curve at least 0.9, where 1 is the maximum; inactive means score below 0.9.

How the values were obtained:
[1] = ATG_CRE_CIS: Attagene CIS-FACTORIAL HepG2 Assay for human cAMP Responsive Element (CRE) binding protein 3 (AID 2282926); conditions: HepG2 CRE cis-reporter, Attagene multiplexed mRNA; actives raise or lower the signal
Summary of the method: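 Human liver HepG2, transient MRTU transfection, 24 h compound exposure. Total RNA → oligo(dT) RT → PCR → 6-FAM primer extension → HpaI cut → CE. Activity called both directions vs DMSO.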

[2] = molecular target: CCAAT/enhancer-binding protein beta (Homo sapiens) (UniProt P17676); assay: ATG_C_EBP_CIS: Attagene CIS-FACTORIAL HepG2 Assay for human CCAAT/Enhancer Binding Protein (C/EBP) beta (AID 2282927); conditions: HepG2 Attagene cis-factorial transcription factor reporter; actives raise or lower the signal
Sequence of CCAAT/enhancer-binding protein beta (Homo sapiens) (P17676 whole entry, looked up): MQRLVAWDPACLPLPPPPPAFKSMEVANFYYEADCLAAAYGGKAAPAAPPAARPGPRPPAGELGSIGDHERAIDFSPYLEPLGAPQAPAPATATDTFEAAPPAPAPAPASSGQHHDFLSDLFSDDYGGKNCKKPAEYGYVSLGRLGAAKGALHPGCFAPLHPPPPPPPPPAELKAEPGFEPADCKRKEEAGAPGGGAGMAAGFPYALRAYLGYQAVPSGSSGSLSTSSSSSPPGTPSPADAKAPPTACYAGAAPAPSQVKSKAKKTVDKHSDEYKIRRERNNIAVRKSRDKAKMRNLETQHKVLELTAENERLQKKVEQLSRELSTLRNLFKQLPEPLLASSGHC
Summary of the method: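 HepG2, transient MRTU transfection, 24 h treatment. RT-PCR plus CE fluorescence; DMSO negative control, bidirectional fit.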

[3] = ATG_CMV_CIS: Attagene CIS-FACTORIAL HepG2 Assay for human CMV (Internal Marker) (AID 2282928); conditions: HepG2 CMV promoter reporter, transcription factor profiling; actives raise or lower the signal;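 further: endpoint acts as a background internal control marker rather than a target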
Summary of the method: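 Cell system: HepG2, transiently transfected multiple reporter units under cis promoters. Exposure: 24 h. Detection: RT-PCR, FAM labeling, HpaI digestion, capillary electrophoresis. Analysis: bidirectional, DMSO baseline.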

[4] = ATG_DR4_LXR_CIS: Attagene CIS-FACTORIAL HepG2 Assay for human Liver X Receptor (LXR), DR4 submotif (AID 2282929); conditions: HepG2 Attagene DR4 cis-reporter, mRNA transcription; actives raise or lower the signal
Summary of the method: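 Endogenous factor activity at a DR4 cis-element is read as reporter mRNA in transiently transfected HepG2 cells. Exposure lasts 24 h; transcripts are amplified, fluorescently labelled and sized by capillary electrophoresis, with DMSO as baseline.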

[5] = molecular target: Aryl hydrocarbon receptor (Homo sapiens) (UniProt P35869); assay: ATG_Ahr_CIS: Attagene CIS-FACTORIAL HepG2 Assay for human Aryl Hydrocarbon Receptor (Ahr) (AID 2282930); conditions: HepG2 AhR cis-factorial reporter transcription; actives raise or lower the signal
Sequence of Aryl hydrocarbon receptor (Homo sapiens) (P35869 whole entry, looked up): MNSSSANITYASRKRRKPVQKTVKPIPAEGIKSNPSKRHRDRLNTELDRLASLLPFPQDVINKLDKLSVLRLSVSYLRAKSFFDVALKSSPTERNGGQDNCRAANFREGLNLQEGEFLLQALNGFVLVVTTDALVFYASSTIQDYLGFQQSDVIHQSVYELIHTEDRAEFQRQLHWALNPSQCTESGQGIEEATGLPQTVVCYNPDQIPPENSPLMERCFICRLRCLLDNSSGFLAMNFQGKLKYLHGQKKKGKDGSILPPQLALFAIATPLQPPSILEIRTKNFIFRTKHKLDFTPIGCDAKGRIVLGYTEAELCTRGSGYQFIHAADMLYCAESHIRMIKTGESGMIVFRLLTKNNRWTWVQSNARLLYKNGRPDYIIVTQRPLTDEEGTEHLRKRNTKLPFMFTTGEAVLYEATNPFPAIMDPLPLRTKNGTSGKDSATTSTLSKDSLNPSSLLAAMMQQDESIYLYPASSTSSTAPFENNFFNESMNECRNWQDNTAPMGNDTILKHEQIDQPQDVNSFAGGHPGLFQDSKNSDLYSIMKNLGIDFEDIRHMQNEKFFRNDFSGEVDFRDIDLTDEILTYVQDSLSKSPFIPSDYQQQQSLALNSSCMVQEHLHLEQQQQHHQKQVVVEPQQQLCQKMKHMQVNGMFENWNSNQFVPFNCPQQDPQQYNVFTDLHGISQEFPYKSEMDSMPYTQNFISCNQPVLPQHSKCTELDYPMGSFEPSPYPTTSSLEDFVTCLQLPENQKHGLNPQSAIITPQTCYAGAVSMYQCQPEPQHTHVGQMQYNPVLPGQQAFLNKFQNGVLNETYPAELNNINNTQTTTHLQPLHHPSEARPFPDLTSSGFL
Summary of the method: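 Endogenous factor activity is tracked through cis-promoter reporter units transfected into HepG2 cells. Transcript levels at 24 h are read by fluorescent RT-PCR and capillary electrophoresis, with activity in either direction scored relative to DMSO.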

[6] = ATG_AP_1_CIS: Attagene CIS-FACTORIAL HepG2 Assay for human Activator Protein 1 (AP-1) (AID 2282931); conditions: HepG2 Attagene cis-factorial AP-1 reporter mRNA; actives raise or lower the signal
Summary of the method: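 Fluorescence of labelled PCR fragments separated by capillary electrophoresis gives reporter mRNA levels. HepG2 with transfected cis-regulated reporter units, 24 h exposure; DMSO serves as baseline for bidirectional curve fits.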

[7] = ATG_AP_2_CIS: Attagene CIS-FACTORIAL HepG2 Assay for human Activator Protein 2 (AP-2) (AID 2282932); conditions: HepG2 AP-2 cis-reporter, Attagene transcription factor profiling; actives raise or lower the signal
Summary of the method: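 HepG2 cells transiently transfected with cis-element reporter units and exposed for 24 h. Reporter mRNA measured by RT-PCR, FAM labelling, HpaI digestion and capillary electrophoresis. Changes in either direction fitted relative to DMSO.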

[8] = ATG_BRE_CIS: Attagene CIS-FACTORIAL HepG2 Assay for human Bone Morphogenetic Protein (BMP) Response Element (BRE) (AID 2282933); conditions: HepG2 BMP response element reporter, Attagene transcription factor profiling; actives raise or lower the signal
Summary of the method: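 Transient MRTU transfection of human HepG2 liver cells; 24 h compound treatment; total RNA isolated, reverse-transcribed, PCR-amplified, 6-FAM labelled, HpaI-cut, capillary electrophoresis. DMSO = negative control/baseline, bidirectional fit.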

[9] = molecular target: Retinoic acid receptor alpha (Homo sapiens) (UniProt P10276); assay: ATG_DR5_RAR_CIS: Attagene CIS-FACTORIAL HepG2 Assay for human Retinoic Acid Receptor Alpha (RARE), DR5 submotif (AID 2282934); conditions: HepG2 Attagene cis-factorial RARE DR5 reporter, mRNA; actives raise or lower the signal
Sequence of Retinoic acid receptor alpha (Homo sapiens) (P10276 whole entry, looked up): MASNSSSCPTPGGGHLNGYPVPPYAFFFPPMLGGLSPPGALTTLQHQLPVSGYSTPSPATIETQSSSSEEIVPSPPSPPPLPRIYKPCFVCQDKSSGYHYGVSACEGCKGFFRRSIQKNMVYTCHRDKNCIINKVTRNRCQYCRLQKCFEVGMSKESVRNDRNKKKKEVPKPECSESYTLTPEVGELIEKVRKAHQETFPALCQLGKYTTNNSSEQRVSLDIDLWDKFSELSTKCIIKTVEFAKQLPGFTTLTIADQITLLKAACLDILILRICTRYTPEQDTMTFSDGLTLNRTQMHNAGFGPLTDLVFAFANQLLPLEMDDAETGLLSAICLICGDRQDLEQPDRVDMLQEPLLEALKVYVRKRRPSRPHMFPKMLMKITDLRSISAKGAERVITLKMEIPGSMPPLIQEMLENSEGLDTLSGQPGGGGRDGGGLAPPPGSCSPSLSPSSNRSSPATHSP
Summary of the method: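 After 24 h of chemical exposure, transiently transfected HepG2 cells were lysed for total RNA; the DR5-regulated reporter transcript was quantified via RT-PCR and capillary electrophoresis, with activity fitted bidirectionally against DMSO.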

[10] = molecular target: Transcription factor E2F1 (Homo sapiens) (UniProt Q01094); assay: ATG_E2F_CIS: Attagene CIS-FACTORIAL HepG2 Assay for human E2F Transcription Factor 1 (AID 2282935); conditions: HepG2 Attagene cis-reporter, E2F reporter RNA transcripts; actives raise or lower the signal
Sequence of Transcription factor E2F1 (Homo sapiens) (Q01094 whole entry, looked up): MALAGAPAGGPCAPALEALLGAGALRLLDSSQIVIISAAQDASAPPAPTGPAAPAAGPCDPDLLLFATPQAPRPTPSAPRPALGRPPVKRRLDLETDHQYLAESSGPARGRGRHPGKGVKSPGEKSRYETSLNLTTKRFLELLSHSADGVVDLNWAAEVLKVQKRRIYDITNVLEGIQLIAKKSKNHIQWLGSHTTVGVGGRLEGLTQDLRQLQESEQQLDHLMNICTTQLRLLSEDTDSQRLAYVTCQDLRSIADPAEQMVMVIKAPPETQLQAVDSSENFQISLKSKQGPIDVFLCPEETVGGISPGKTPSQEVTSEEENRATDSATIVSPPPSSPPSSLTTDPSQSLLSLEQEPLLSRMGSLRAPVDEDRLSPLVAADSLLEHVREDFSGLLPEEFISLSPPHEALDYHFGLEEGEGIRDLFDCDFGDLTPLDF
Summary of the method: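 Endogenous E2F1 activity read through cis-promoter reporter units transfected into HepG2. After 24 h compound treatment, reporter mRNA measured by RT-PCR, HpaI digestion and capillary electrophoresis. Bidirectional fit versus DMSO.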

[11] = ATG_E_Box_CIS: Attagene CIS-FACTORIAL HepG2 Assay for human Enhancer Box (E-box) (AID 2282936); conditions: HepG2 E-box cis-reporter transcription, actives raise or lower the signal
Summary of the method: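 HepG2 cells transiently transfected with multiplexed cis-element reporter units, dosed 24 h; reporter mRNA quantified by RT-PCR, 6-FAM labelling, HpaI digestion and capillary electrophoresis. E-box (USF1) signal fitted bidirectionally vs DMSO.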

[12] = ATG_M_61_CIS: Attagene CIS-FACTORIAL HepG2 Assay for M61 Transcription Factor (Internal Marker) (AID 2282937); conditions: HepG2 Attagene CIS-FACTORIAL M61 internal marker reporter; actives raise or lower the signal
Summary of the method: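 This endpoint serves as an internal background control within a multiplexed HepG2 cis-reporter panel. Cells are exposed for 24 h; reporter mRNA is amplified, fluorescently labelled and sized by capillary electrophoresis, with DMSO as negative control.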

[13] = ATG_EGR_CIS: Attagene CIS-FACTORIAL HepG2 Assay for human Early Growth Response 1 (EGR1) (AID 2282938); conditions: HepG2 Attagene CIS-FACTORIAL EGR reporter mRNA; actives raise or lower the signal
Summary of the method: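 HepG2, transient MRTU transfection (cis promoters), 24 h compound. RNA → RT (oligo-dT) → PCR → 6-FAM labelling → HpaI cut → CE fluorescence. Bidirectional fit, DMSO baseline.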

[14] = ATG_M_19_CIS: Attagene CIS-FACTORIAL HepG2 Assay for M19 Transcription Factor (Internal Marker) (AID 2282939); conditions: HepG2 Attagene CIS-FACTORIAL M19 internal marker reporter; actives raise or lower the signal
Summary of the method: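 Transfect HepG2 with MRTU reporter library → dose chemical, 24 h → isolate total RNA, reverse-transcribe with oligo(dT) → PCR, 6-FAM label, HpaI cut (2 h, 37 C) → capillary electrophoresis. Bidirectional fit vs DMSO.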

[15] = ATG_Ets_CIS: Attagene CIS-FACTORIAL HepG2 Assay for human Erythroblast Transformation Specific (ETS) (AID 2282941); conditions: HepG2 ETS cis-reporter transcription, actives raise or lower the signal
Summary of the method: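 After transient cis-reporter transfection, HepG2 cells receive test chemical for 24 h. Reporter mRNA levels, measured by RT-PCR and capillary electrophoresis fluorescence, are analysed bidirectionally relative to the DMSO baseline.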

[16] = molecular target: Hepatocyte nuclear factor 3-beta (Homo sapiens) (UniProt Q9Y261); assay: ATG_FoxA2_CIS: Attagene CIS-FACTORIAL HepG2 Assay for human Forkhead box A2 (FOXA2) (AID 2282942); conditions: HepG2 cis-reporter transcription factor activity, 24 h; actives raise or lower the signal
Sequence of Hepatocyte nuclear factor 3-beta (Homo sapiens) (Q9Y261 whole entry, looked up): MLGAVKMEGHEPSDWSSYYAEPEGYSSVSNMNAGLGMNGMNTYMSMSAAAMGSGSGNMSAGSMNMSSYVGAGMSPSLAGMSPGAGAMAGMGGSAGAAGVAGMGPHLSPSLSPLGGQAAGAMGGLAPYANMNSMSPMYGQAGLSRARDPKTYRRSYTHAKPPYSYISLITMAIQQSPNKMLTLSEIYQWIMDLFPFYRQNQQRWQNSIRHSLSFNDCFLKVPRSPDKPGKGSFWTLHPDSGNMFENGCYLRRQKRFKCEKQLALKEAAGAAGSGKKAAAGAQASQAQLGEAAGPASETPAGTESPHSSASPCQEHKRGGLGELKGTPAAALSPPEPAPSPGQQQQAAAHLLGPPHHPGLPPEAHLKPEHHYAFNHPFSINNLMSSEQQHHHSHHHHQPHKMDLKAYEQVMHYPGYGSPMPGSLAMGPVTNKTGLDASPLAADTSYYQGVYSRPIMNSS
Summary of the method: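 Cells: HepG2, transient multiplex reporter transfection. Exposure 24 h. Detection: reporter-specific RT-PCR, fluorescent labelling, restriction digest, capillary electrophoresis. Analysis: bidirectional curve fit, DMSO as negative control.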

[17] = ATG_FoxO_CIS: Attagene CIS-FACTORIAL HepG2 Assay for human Forkhead box O (FoxO) (AID 2282943); conditions: HepG2 Attagene cis-reporter, FoxO element, mRNA; actives raise or lower the signal
Summary of the method: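 Transfected HepG2 reporter cells exposed to test chemical for 24 h; reporter RNA measured by reverse transcription, PCR and fluorescent capillary electrophoresis; curves fitted for increases and decreases against DMSO.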

[18] = ATG_GATA_CIS: Attagene CIS-FACTORIAL HepG2 Assay for human GATA Binding Protein (AID 2282944); conditions: HepG2 GATA cis-element reporter, Attagene multiplex mRNA; actives raise or lower the signal
Summary of the method: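 Transient MRTU transfection, HepG2, 24 h compound exposure. Total RNA → oligo(dT) RT → PCR → 6-FAM primer extension → HpaI cut → CE. Bidirectional fit vs DMSO.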

[19] = ATG_GLI_CIS: Attagene CIS-FACTORIAL HepG2 Assay for human Zinc Finger Protein GLI1 (AID 2282945); conditions: HepG2, Attagene cis-factorial reporter mRNA, GLI element; actives raise or lower the signal
Summary of the method: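 Transiently transfected HepG2 cells report endogenous transcription factor activity via cis-element-driven reporter units. After 24 h compound exposure, reporter mRNA was measured by RT-PCR with capillary electrophoresis; bidirectional fitting against DMSO baseline.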

[20] = ATG_ERE_CIS: Attagene CIS-FACTORIAL HepG2 Assay for Estrogen Response Element (ERE) (AID 2282940); conditions: HepG2 ERE cis-reporter, Attagene RNA transcript; actives raise or lower the signal
Summary of the method: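 Transient MRTU transfection of human HepG2; cis-element promoters; 24 h dosing; total RNA → RT (oligo dT) → PCR → 6-FAM primer extension → HpaI digest → CE fluorescence. Bidirectional fit, DMSO baseline.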

Measured: AC50

C[C@]12C[C@H](O)[C@H]3[C@@H](CCC4=CC(=O)CC[C@@]43C)[C@@H]1CC[C@@H]2C(=O)CO
not listed: [20]
inactive: all other assays above

C=CCOC(Cn1ccnc1)c1ccc(Cl)cc1Cl (centres undefined)
active: [1] 12.9 µM | [2] 12.4 µM | [3] 33 µM | [4] 76.1 µM | [6] 50 µM | [7] 50 µM | [8] 33.7 µM | [13] 30.9 µM
inactive: [10] | [11] | [12] | [14] | [15] | [17] | [18] | [19]

CCCCOCCOCCOCc1cc2c(cc1CCC)OCO2
active: [3] 24.3 µM | [4] 89.8 µM | [6] 50 µM | [10] 58.4 µM
not listed: [5] | [7] | [13] | [16] | [20]
inactive: all other assays above

CC(=O)S[C@@H]1CC2=CC(=O)CC[C@]2(C)[C@H]2CC[C@@]3(C)[C@@H](CC[C@@]34CCC(=O)O4)[C@H]12
inactive: [2] | [3] | [4] | [5] | [6] | [8] | [10] | [11] | [12] | [14] | [20] | [16] | [17] | [18] | [19]
active: [3] 26.1 µM and 3.77 µM and 12.1 µM | [4] 10.6 µM and 12.5 µM and 11.8 µM | [8] 70.9 µM and 152 µM | [11] 7.33 µM and 26.6 µM and 18.4 µM

S=C([S-])NCCNC(=S)[S-].[Mn+2]
not listed: [5] | [7] | [9] | [13] | [15] | [16] | [20]
inactive: all other assays above

COC(=O)c1ccc(CNS(C)(=O)=O)cc1S(=O)(=O)NC(=O)Nc1nc(OC)cc(OC)n1
not listed: [5] | [7] | [16]
inactive: all other assays above

CC1(C)C(C=C(Cl)Cl)C1C(=O)OCc1cccc(Oc2ccccc2)c1 (centres undefined)
active: [4] 29.9 µM | [20] 21.3 µM
not listed: [5] | [9] | [15]
inactive: all other assays above

N#CSCSc1nc2ccccc2s1
active: [3] 2.95 µM | [4] 3.05 µM | [6] 3.02 µM | [8] 3.03 µM | [11] 6.89 µM
inactive: [2] | [3] | [4] | [6] | [8] | [9] | [10] | [11] | [12] | [14] | [20] | [15] | [17] | [18] | [19]

CSC(=O)c1cccc2nnsc12
not listed: [5] | [13] | [15] | [16]
inactive: all other assays above

COC(=O)c1cccc(C)c1S(=O)(=O)NC(=O)Nc1nc(OCC(F)(F)F)nc(N(C)C)n1
not listed: [7] | [15]
inactive: all other assays above

c1ccc2[nH]c(-c3cscn3)nc2c1
inactive: [1] | [2] | [3] | [4] | [6] | [8] | [9] | [10] | [11] | [12] | [14] | [20] | [15] | [17] | [18] | [19]
active: [4] 32.1 µM

COCCO
not listed: [5] | [7] | [15] | [16]
inactive: all other assays above

O=C(c1ccc(O)cc1O)c1ccc(O)cc1O
active: [3] 80.5 µM [middle of 4 runs] | [20] 843 nM [middle of 4 runs]
not listed: [7] | [15] | [16]
inactive: all other assays above

CCOC(=O)c1ccc(O)cc1
active: [2] 100 µM | [8] 166 µM | [11] 167 µM
inactive: [1] | [2] | [3] | [4] | [6] | [7] | [8] | [9] | [10] | [11] | [12] | [14] | [16] | [17] | [18] | [19]
